Unmarked numbers belong to inactive results. Inconclusive results are not listed. Active and inactive are the calls of the source. Unless noted, the call rests on the fitted dose curve; in most records, active means well fitted curve in either direction with a large enough effect (not every such curve was filed as active); inconclusive means small, poorly fitted or top-dose-only effect, or another doubt; inactive means flat fitted curve, though single readings scatter.
What was measured:
[1] = target: Lysosomal acid glucosylceramidase (Homo sapiens) (UniProt P04062); assay: Glucocerebrosidase-p2 (AID 348; in the data active means potency below about 10 µM; further: potency means the concentration at half of the fitted maximal effect); details: purified GBA, blue fluorogenic substrate, 40 min
Summary of the method: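 Compounds titrated from 0.6 nM upwards against 0.2 nM enzyme in pH 5.9 citric acid/KH2PO4, taurocholate, tween-20; blue fluorogenic substrate 80 uM, 40 min room temperature, stopped and read Ex 365/Em 440 for AC50.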

[2] = AP1 Signaling Pathway (AID 357); details: ME-180 AP-1-bla reporter, EGF-induced, beta-lactamase ratio, 5 h; at 7.69 µM (top of the series) unless noted;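 further: ME-180 reporter cells stimulated with EGF at its EC50 level; on the % scale 0 is the no-effect control and ±100 the full control effect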
Summary of the method: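 Modulation of EGF-driven AP-1 transcription was assessed with a beta-lactamase reporter in ME-180 cells. Compound and EC50 EGF were co-incubated 5 hours at 37 °C before 2.5-hour CCF4 loading at room temperature and dual-emission reading.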

[3] = target: Cytochrome P450 1A2 (Homo sapiens) (UniProt P05177); assay: p450-cyp1a2 (AID 410; calls by dose curve; further: potency means the concentration at half of the fitted maximal effect;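 on activity change, negative = inhibition: -100% = full effect of reference inhibitor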); details: recombinant CYP1A2, luciferin-ME demethylation, luminescence; series mostly up to 11.4 µM
Summary of the method: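 Inhibition was calculated relative to 57 uM furafylline (full inhibition). The reaction used human CYP1A2 at 20nM with Luciferin-ME at its Km, 100uM, driven by an NADPH-regenerating system for 60 min at room temperature.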

[4] = NFAT Signaling Pathway (AID 444); details: Jurkat NFAT-bla M1, carbachol, beta-lactamase ratio, 5 h; at 7.69 µM (top of the series) unless noted;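 further: carbachol stimulus at about its EC50 of 1 µM final; on the % scale 0 is the no-effect control and ±100 the full control effect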
Summary of the method: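 Read-out: CCF4 FRET ratio (460 nm/530 nm) after 1 h RT dye loading, used for %activity and AC50 from titration series. Cells: Jurkat NFAT-β-lactamase/M1 line, treated with compound plus 1 uM carbachol for 5 h, 37 °C.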

[5] = Stat Signaling Pathway (AID 446); details: ME-180 SIE beta-lactamase reporter, IL-6 stimulated, 5 h; at 7.69 µM (top of the series) unless noted;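 further: ME-180 cervical cancer cells given 40 pM IL-6 alongside compound; SIE-controlled beta-lactamase reporter measured as 460/530 nm FRET emission ratio; on the % scale 0 is the no-effect control and ±100 the full control effect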
Summary of the method: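 Screening format detects activators and inhibitors alike: ME-180 SIE-bla cells stimulated at 40 pM IL-6 for 5 hrs with compound, then dual-emission beta-lactamase read at 405 nm excitation.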

[6] = target: Glucocorticoid receptor (Homo sapiens) (UniProt P04150); assay: GR-GFP Redistribution (AID 450;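 active means compounds whose dose series gives a full or clear partial fitted curve of increased nuclear translocation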; further: potency means the concentration at half of the fitted maximal effect); details: U2OS GR-GFP nuclear translocation, laser cytometry, 2 h
[7] = target: Glucocorticoid receptor (Homo sapiens) (UniProt P04150); assay: GR-EFC Redistribution (AID 451; calls by dose curve; further: potency means the concentration at half of the fitted maximal effect); details: CHO-K1 GR-EFC translocation, beta-gal luminescence, 2 h
Summary of the method: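 Translocation of GR-ED fusion to nuclear EA restores b-gal, read by luminescence after 1 h room-temperature detection. Engineered CHO-K1 biosensor cells, 1,000/well, exposed 2 h at 37 C to titrations up to 46 uM final.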

[8] = target: 3',5'-cyclic-AMP phosphodiesterase 4B (Homo sapiens) (UniProt Q07343); assay: qHTS Assay for Inhibitors of PDE-IV (AID 607; active means well fitted activation curve with a large enough effect in the main read-out, with a control signal flat, not every such curve was filed as active; further: % of control where 0% means no effect); details: HEK293 ACTOne CNG channel cells, membrane potential fluorescence; series mostly up to 22.9 µM
Summary of the method: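 The readout is membrane depolarisation from a cAMP-sensing CNG channel, detected with a potential dye at ex 535/em 590. Cells were HEK293-derived (endogenous PDE-IV) at 1000 cells/well, titrated up to 22.9 uM final.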

[9] = target: Mitogen-activated protein kinase 10 (Mus musculus) (UniProt Q61831); assay: JNK3 AlphaScreen Assay (AID 530); details: JNK3 lysate, c-Jun phosphorylation; series mostly up to 11.4 µM;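 further: kinase came from lysate of stimulated human HepG2 cells; signal reports phosphorylation of biotinylated GST-cJun 1-79 at Ser73 with 10 µM ATP; on the % scale 0 is the no-effect control and ±100 the full control effect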
Summary of the method: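 Room-temperature AlphaScreen kinase assay; pre-activated HepG2 lysate as JNK3 source, biotin-GST-cJun(1-79) substrate, 10 uM ATP, compound 15 min preincubation.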

[10] = target: Cytochrome P450 2C9 (Homo sapiens) (UniProt P11712); assay: qHTS Assay for Inhibitors and Substrates of Cytochrome P450 2C9 (AID 883; active means well fitted curve in the direction sought with a large enough effect; an effect the other way counts as inactive or inconclusive; further: nearly all actives have a fitted effect of over 60% in size; further: potency means the concentration at half of the fitted maximal effect); details: recombinant CYP2C9, luciferin-H luminescence, 60 min; series mostly up to 11.4 µM
Summary of the method: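 Luminescent read-out of deoxyluciferin hydroxylation, normalized to 57uM sulphaphenazole (AC100). Reaction: 10nM enzyme, 100uM Luciferin-H (equal to KM), 25mM KPO4, 10 min compound preincubation, then 60 min with NADPH regeneration, both at 37C.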

[11] = target: Cytochrome P450 3A4 (Homo sapiens) (UniProt P08684); assay: qHTS Assay for Inhibitors and Substrates of Cytochrome P450 3A4 (AID 884; active means well fitted curve in the direction sought with a large enough effect; an effect the other way counts as inactive or inconclusive; further: potency means the concentration at half of the fitted maximal effect; nearly all actives have a fitted effect of over 50% in size); details: recombinant CYP3A4, Luciferin-PPXE luminescence; series mostly up to 57.1 µM
Summary of the method: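 20 nM human CYP3A4 with 25 uM Luciferin-PPXE (at KM) in 200 mM KPO4, preincubated 10 min with compound; NADPH regeneration started a 60 min RT reaction. Luciferin detected by luminescence, normalized to 57 uM ketoconazole as full inhibition.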

[12] = target: Cytochrome P450 3A4 (Homo sapiens) (UniProt P08684); assay: qHTS Assay for Activators of Cytochrome P450 3A4 (AID 885; active means well fitted curve in the direction sought with a large enough effect; an effect the other way counts as inactive or inconclusive; further: nearly all actives have a fitted effect of over 65% in size); details: recombinant CYP3A4, Luciferin-PPXE luminescence, 60 min; series mostly up to 11.4 µM
Summary of the method: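 Steps: enzyme/substrate mix dispensed; compound added, 10 min RT; NADPH regeneration solution added, 60 min RT; luciferin detection buffer stops reaction; 20 min later luminescence measured.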

Chain of Cytochrome P450 2C9 (Homo sapiens) (P11712 whole entry, looked up): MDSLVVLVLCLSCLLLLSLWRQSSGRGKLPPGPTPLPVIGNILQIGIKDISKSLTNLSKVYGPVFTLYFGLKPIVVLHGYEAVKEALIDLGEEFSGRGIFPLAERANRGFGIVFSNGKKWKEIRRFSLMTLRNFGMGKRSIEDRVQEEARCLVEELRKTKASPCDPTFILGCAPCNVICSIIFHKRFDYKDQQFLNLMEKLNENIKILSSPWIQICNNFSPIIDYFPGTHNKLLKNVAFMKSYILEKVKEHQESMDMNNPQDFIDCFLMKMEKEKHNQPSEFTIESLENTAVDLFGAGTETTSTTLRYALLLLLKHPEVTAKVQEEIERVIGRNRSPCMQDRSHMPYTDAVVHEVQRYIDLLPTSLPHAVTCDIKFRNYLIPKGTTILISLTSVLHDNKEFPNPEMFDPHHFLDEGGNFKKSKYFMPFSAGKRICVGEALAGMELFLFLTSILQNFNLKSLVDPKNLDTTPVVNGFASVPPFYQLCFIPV
Chain of Glucocorticoid receptor (Homo sapiens) (P04150 whole entry, looked up, the tested form may be a part): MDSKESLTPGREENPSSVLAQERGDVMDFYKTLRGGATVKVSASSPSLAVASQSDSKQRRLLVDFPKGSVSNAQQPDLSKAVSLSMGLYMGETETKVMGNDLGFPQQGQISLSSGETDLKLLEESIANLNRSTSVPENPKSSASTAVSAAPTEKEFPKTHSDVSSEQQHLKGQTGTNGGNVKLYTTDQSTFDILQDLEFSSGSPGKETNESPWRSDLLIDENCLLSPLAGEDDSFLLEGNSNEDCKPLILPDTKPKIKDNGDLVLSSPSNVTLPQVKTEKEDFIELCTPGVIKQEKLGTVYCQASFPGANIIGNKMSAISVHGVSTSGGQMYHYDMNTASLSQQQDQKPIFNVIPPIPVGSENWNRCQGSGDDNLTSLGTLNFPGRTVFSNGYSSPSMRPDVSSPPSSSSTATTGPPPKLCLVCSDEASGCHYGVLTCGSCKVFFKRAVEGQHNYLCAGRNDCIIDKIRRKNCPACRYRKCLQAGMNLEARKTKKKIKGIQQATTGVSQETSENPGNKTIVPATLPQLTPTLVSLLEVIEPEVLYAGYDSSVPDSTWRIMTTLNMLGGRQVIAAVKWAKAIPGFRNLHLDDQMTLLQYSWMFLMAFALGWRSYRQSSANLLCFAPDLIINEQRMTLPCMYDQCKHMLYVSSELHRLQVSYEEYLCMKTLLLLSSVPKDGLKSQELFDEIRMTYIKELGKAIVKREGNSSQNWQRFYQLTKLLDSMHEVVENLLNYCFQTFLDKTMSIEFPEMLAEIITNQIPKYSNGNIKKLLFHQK
Chain of 3',5'-cyclic-AMP phosphodiesterase 4B (Homo sapiens) (Q07343 whole entry, looked up): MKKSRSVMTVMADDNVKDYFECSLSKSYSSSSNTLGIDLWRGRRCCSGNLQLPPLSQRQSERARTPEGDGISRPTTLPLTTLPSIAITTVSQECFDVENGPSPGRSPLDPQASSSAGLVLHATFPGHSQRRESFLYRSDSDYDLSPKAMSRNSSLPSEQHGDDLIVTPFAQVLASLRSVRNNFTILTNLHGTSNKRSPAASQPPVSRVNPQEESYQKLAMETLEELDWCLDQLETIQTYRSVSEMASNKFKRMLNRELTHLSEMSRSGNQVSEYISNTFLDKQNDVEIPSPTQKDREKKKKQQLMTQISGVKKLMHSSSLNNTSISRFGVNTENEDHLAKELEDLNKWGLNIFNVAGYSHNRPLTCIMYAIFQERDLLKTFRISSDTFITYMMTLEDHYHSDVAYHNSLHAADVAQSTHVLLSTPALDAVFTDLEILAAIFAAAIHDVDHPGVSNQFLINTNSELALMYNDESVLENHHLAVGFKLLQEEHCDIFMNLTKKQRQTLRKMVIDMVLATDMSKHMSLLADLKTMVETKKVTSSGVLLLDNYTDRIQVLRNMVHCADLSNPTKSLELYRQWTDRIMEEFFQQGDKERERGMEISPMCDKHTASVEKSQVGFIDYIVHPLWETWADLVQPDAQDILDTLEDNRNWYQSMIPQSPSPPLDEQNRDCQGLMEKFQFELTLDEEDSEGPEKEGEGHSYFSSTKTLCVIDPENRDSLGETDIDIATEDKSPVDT
Chain of Cytochrome P450 3A4 (Homo sapiens) (P08684 whole entry, looked up): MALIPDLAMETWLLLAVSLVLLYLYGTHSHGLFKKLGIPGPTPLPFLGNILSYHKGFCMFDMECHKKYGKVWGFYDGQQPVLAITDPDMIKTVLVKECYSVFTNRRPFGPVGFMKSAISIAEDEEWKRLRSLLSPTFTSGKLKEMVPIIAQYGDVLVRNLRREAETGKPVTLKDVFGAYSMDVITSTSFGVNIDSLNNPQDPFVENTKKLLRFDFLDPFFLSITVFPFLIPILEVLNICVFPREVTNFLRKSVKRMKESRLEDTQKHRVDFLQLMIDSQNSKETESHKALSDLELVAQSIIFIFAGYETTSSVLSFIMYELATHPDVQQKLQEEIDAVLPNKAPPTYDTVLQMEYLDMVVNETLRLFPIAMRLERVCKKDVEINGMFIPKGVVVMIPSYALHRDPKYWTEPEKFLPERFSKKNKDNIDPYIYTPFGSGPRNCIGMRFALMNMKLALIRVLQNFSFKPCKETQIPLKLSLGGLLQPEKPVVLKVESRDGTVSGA
Chain of Lysosomal acid glucosylceramidase (Homo sapiens) (P04062 whole entry, looked up): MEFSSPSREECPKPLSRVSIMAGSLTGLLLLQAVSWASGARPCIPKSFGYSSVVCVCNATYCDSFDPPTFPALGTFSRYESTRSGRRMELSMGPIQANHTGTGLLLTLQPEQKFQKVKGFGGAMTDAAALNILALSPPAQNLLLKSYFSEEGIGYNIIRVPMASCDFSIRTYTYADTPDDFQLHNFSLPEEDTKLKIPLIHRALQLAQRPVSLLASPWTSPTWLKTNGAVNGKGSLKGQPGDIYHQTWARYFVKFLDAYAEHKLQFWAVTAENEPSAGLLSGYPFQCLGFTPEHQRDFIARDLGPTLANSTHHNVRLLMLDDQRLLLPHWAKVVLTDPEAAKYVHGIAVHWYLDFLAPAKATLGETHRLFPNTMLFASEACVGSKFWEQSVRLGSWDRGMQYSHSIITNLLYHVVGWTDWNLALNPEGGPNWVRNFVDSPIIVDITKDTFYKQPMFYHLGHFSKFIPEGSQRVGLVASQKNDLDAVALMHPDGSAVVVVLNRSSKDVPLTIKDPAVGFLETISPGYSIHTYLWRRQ
Chain of Cytochrome P450 1A2 (Homo sapiens) (P05177 whole entry, looked up): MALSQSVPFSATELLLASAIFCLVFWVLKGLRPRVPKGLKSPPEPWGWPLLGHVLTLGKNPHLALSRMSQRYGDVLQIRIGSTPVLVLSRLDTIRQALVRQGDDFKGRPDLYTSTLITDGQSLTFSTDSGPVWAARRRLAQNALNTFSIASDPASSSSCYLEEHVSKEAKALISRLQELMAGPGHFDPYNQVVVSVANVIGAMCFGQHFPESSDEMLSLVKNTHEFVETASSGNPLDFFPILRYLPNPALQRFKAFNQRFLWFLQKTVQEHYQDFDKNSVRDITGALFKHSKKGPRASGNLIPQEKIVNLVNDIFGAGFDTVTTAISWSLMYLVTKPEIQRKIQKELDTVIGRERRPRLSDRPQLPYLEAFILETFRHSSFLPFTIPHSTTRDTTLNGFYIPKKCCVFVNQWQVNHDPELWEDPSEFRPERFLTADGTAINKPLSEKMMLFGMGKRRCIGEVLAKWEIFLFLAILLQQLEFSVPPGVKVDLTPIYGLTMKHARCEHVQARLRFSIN

Row | SMILES | Potency [1] [µM] | activity change, negative = inhibition [2] [%] | Potency [3] | activity change, negative = inhibition [4] [%] | activity, negative = inhibition [5] [%] | Potency [6] [µM] | Potency [7] [µM] | Potency [8] | Potency [9] | Potency [10] | Potency [11] | Potency [12] | activity change, negative = inhibition [3]
1 | O=C(O)CC12C[C@H]3C[C@@H](CC(O)(C3)C1)C2 | > 11.4 | 9.34 | inactive | -2.52 | -1.43 | > 46 | > 9.22 | inactive | – | – | – | – | –
2 | COc1ccc(/C=C(\C#N)C(N)=O)cc1OC | > 11.4 | -5.77 | 3.16 µM (active) | 11.6 | -2.19 | > 46 | > 9.22 | inactive | – | – | – | – | –
3 | C[Si](C)(c1ccc(C(=O)O)cc1)c1ccc(C(=O)O)cc1 | > 11.4 | -1.98 | inactive | -2.05 | 14.2 | > 46 | – | inactive | inactive | – | – | – | –
4 | O=C(O)c1cccc(CN2CCCCC2)c1 | > 11.4 | 9.32 | inactive | -15.5 | 3.88 | > 46 | > 9.22 | inactive | – | inactive | – | – | –
5 | O=c1c(CCc2ccccc2)nc2cnc(Oc3cccc(Cl)c3)nc2n1C[C@H]1CCCO1 | > 11.4 | -27.5 | 3.98 µM (active) | -15.5 | -17.7 | > 9.22 | > 46 | – | – | 6.31 µM (active) | 0.501 µM (active) | inactive | –
6 | O[C@H](COc1ccccc1)CN1CCCCC1 | > 11.4 | -1.24 | inactive | 2.42 | 10.3 | > 46 | – | inactive | inactive | – | – | – | –
7 | CN(CC(=O)O)Cc1c[nH]c2ccccc12 | > 11.4 | -2.9 | inactive | -8.48 | -5.98 | > 46 | > 9.22 | inactive | – | – | – | – | –
8 | COCCn1c(=O)c(-c2cccs2)nc2cnc(Oc3ccc(OC)cc3)nc21 | > 11.4 | -1.43 | 2.51 µM (active) | 15.8 | 11.7 | > 9.22 | > 46 | inactive | – | 5.01 µM (active) | 0.794 µM (active) | – | –
9 | COc1cc(C2SCCCCCCCCCCSC(c3ccc(O)c(OC)c3)SCCCCCCCCCCS2)ccc1O (stereo unspecified) | > 11.4 | -0.286 | – | 19.7 | 9.48 | > 46 | – | inactive | inactive | – | – | – | -6.9% [at 2.29 µM]
10 | O=C(CCCc1ccccn1)c1ccccc1 | > 11.4 | 4.82 | 5.01 µM (active) | 1.79 | 2.46 | > 46 | – | inactive | inactive | – | – | – | –
11 | CCOC(=O)C(C)(C)[C@H](O)C(C)C | > 11.4 | -4.38 | inactive | 6.94 | -3.53 | > 46 | – | inactive | inactive | – | – | – | –
12 | O=C(Nc1ccc(Nc2ccc3c(c2)C(=O)c2ccccc2C3=O)c2c1C(=O)c1ccccc1C2=O)c1ccccc1 | > 11.4 | -0.845 | 1.58 µM (active) | 18.6 | 13 | > 46 | – | inactive | inactive | – | – | – | –
13 | CN(CCO)Cc1ncccc1O | > 11.4 | -2.61 | – | 14.9 | 12.9 | > 46 | > 9.22 | inactive | – | – | – | – | -10% [at 2.29 µM]
14 | O=C(O)c1c[nH]c2c(ccc3[nH]cc(C(=O)O)c(=O)c32)c1=O | > 11.4 | -0.603 | 5.01 µM (active) | 8.43 | 13.7 | > 46 | > 9.22 | inactive | – | – | – | – | –
15 | NC(N)=N[C@@H]1C(O)[C@H](N=C(N)N)[C@@H](O)C(O)[C@H]1O (stereo partly specified) | > 11.4 | -5.59 | – | 13.4 | -0.855 | > 46 | – | inactive | inactive | – | – | – | -4.9% [at 2.29 µM]
16 | O=C1C[C@H]2C(=O)[C@@H]1[C@@H](C(=O)O)[C@H]2C(=O)O | > 11.4 | 5.27 | inactive | 7.84 | -5.86 | > 46 | > 9.22 | inactive | – | – | – | – | –
17 | C[C@@](N)(Cc1c[nH]c2ccccc12)C(=O)O | > 11.4 | 13.6 | inactive | -4.57 | 10.9 | > 46 | – | inactive | inactive | – | – | – | –

— PubChem BioAssay (NCATS)
